From PubChem BioAssay (Tox21)
Inconclusive results are not listed. Unmarked numbers belong to inactive results. The source made the active and inactive calls. Calls follow the shape of the full dose curve.

Test: qHTS assay to identify small molecule antagonists of the sonic hedgehog signaling (Shh) pathway (AID 1259369); also: nearly all actives have a fitted effect of over 45% in size
Conditions: NIH/3T3 Gli1-Luc reporter, Shh antagonist, luminescence 24 h; series mostly up to 92.4 µM; activity change, negative = inhibition: at the top concentration
Excerpt: U.S. Tox21 Program National Center for Advancing Translational Sciences [NCATS] NIH Chemical Genomics Center [NCGC] U.S. Environmental Protection Agency [EPA] National Institutes of Environmental Health Sciences [NIEHS] National Toxicology Program [NTP] U.S. Food and Drug Administration [FDA] Tox21 Assay Overview: The sonic hedgehog (Shh) pathway is essential for normal embryonic development. Dysregulation of the Shh pathway can cause severe developmental defects in organs. Therefore chemicals that interfere with the pathway are potential developmental toxicants. A cell line designated 3T3Gli1-Luc (DMB/OARSA/CFSAN/FDA, Laurel, MD), a NIH/3T3 derived clone containing stably integrated Gli1-Luc reporter is used to detect chemical interference of the Shh pathway, by changes in the expression of the firefly Luc gene under the control of the Gli1 transcriptional response element. This cell line was used to screen Tox21 libraries for identifying and prioritizing the potential developmental toxicants that interfere Shh pathway. Conditioned medium-stimulated mode was used to screen for chemicals inhibiting Shh signaling.
Tox21 Assay Protocol Summary: 3T3 Gli1-Luc cells were dispensed at 2,000 per well in 5uL of culture medium into white solid bottom 1536-well plates (Greiner Bio-One, Monroe, NC) using a Multidrop Combi (Thermo Scientific, Waltham, MA) dispenser. The assay plates were incubated at 37 C and 5% CO2 for 4hr, and then 23nL of compounds dissolved in DMSO and positive control were transferred using a Pintool station (Wako, San Diego, CA). The compound transfer was followed by the addition of 1ul conditioned medium or assay buffer using two separate tips of Flying Reagent Dispenser (FRD, Aurora Discovery, San Diego, CA). The assay plates were incubated at 37C and 5% CO2 for 24hr. For luciferase read, 4uL of Amplite Luciferase reporter gene assay reagent (AAT Bioquest, Inc. Sunnyvale, CA) was added to each well of the assay plates using FRD and incubated at room temperature for 30min. The luminescence signal was measured using a ViewLux plate reader (Perkin Elmer, Shelton, CT).
% is scaled to controls: 0 for no effect and ±100 for the full control effect; potency is read from the fitted curve at half-maximal effect.

Structure (SMILES) | activity change, negative = inhibition | Potency
COc1cccc(C(=O)NN(C(=O)c2cc(C)cc(C)c2)C(C)(C)C)c1C | 0% | 
ClCC(Cl)(Cl)Cl | -3.01% | 
CN(C)CCc1ccc(O)cc1 | 36.2% [at 42.5 µM] | 
CC1CCCCC1NC(=O)Nc1ccccc1 (stereo not given) | -2.75% | 
ClC(Cl)C(Cl)Cl | -13.8% | 
Clc1ccccc1N1CCNCC1 | -21.4% [at 42.5 µM] | 
OCCSCSCCO | 0% | 
NC(=O)O | 18.9% | 
CCOC(=O)NC(=S)Nc1ccccc1NC(=S)NC(=O)OCC | -7.88% | 
O=C1OC(=O)C2C1C1(Cl)C(Cl)=C(Cl)C2(Cl)C1(Cl)Cl (stereo not given) | -10.1% | 
O=C1c2ccccc2C(=O)c2ccccc21 | 17.7% [at 19 µM] | 
C=C(C)[C@@H]1CC=C(C=O)CC1 | 0.326% | 
Cc1cc(C)c(C(=O)P(=O)(C(=O)c2c(C)cc(C)cc2C)c2ccccc2)c(C)c1 | 0.462% | 
CCOP(=S)(OCC)SCSP(=S)(OCC)OCC | -2.66% | 
CNC(=O)O/N=C(\C)SC | 46.8% | 
CCC(C)n1c(=O)[nH]c(C)c(Br)c1=O (stereo not given) | -24.1% | 
COc1cc(OC)nc(NC(=O)NS(=O)(=O)c2ncccc2OCC(F)(F)F)n1 | 13.1% | 
CNC(=O)N(C)c1nc2ccccc2s1 | -2.23% | 
CC(CCc1ccccc1)NC(C)C(O)c1ccc(O)cc1 (stereo not given) | 21.9% [at 42.5 µM] | 
CCNc1nc(NC(C)C)nc(OC)n1 | -27.6% | 

Structure (SMILES) | activity change, negative = inhibition | Potency
CC(C)NCC(O)c1ccc(N)c(C#N)c1 (stereo not given) | -9.23% [at 42.5 µM] | 
CC1=C(C(=O)O)N2C(=O)[C@@H](N)[C@H]2SC1 | -0.41% [at 19 µM] | 
CCOC(=O)CP(=O)(OCC)OCC | -0.124% | 
CC1(C)COP(Oc2ccccc2)OC1 | 5.55% | 
OC(Cn1cncn1)(c1ccc(F)cc1)c1ccccc1F (stereo not given) | -14.6% | 
CN1CCC(N(Cc2ccccc2)c2ccccc2)CC1 |  | 18.8 µM (active)
O=C(Oc1ccc(Br)cc1)N1CCN2CCC1CC2 | -21% | 
Nc1cnn(-c2ccccc2)c(=O)c1Cl | 0% | 
N#CCNCC#N | -2.2% | 
COc1cc(OC)nc(NC(=O)NS(=O)(=O)c2ncccc2C(=O)N(C)C)n1 | 33.1% | 
COC(C)(C)C | 16.8% | 
Cc1cnc[nH]1 | 1.36% | 
CCCCOP(=O)(O)OCCCC | 0% | 
CCOC(=O)C1(c2ccccc2)CCN(CCc2ccc(N)cc2)CC1 | 6.02% [at 42.5 µM] | 
CC(N)=S | 25.4% | 
N#CC(O)c1ccccc1 (stereo not given) | -17.3% | 
CCOP(=O)(N=C1SCCS1)OCC | 23.9% | 
BrCCCCCCBr |  | 24.3 µM (active)
CCS(=O)(=O)CCSP(=O)(OC)OC | -16.3% | 
CNC(=O)Oc1ccccc1C1OCCO1 | -1.5% | 
